61 molecules from PubChem BioAssay AID777 (Sanford-Burnham Center for Chemical Genomics, 2007) can be followed below.

SMILES strings stand for the structures. About 19,000 (20%) of roughly 96,000 compounds were called active. The list is a sample of the results. Values without a mark were called inactive.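 Rule for the calls: active = blocking of liver enzyme CYP2C9 beyond about 50% at 5 µM (limit read from the data); inactive = the rest.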

The target of this test is Cytochrome P450 2C9 (Homo sapiens) (UniProt P11712). In words: blockers of cytochrome P450 2C9 activity – biochemical, luminescence, ADME assay, primary screen (AID 777). Conditions: CYP2C9 Supersomes, luciferin-H conversion, at 5 µM, stronger effect = higher value.
Cytochrome P450 2C9 (Homo sapiens), sequence (P11712 whole entry, looked up): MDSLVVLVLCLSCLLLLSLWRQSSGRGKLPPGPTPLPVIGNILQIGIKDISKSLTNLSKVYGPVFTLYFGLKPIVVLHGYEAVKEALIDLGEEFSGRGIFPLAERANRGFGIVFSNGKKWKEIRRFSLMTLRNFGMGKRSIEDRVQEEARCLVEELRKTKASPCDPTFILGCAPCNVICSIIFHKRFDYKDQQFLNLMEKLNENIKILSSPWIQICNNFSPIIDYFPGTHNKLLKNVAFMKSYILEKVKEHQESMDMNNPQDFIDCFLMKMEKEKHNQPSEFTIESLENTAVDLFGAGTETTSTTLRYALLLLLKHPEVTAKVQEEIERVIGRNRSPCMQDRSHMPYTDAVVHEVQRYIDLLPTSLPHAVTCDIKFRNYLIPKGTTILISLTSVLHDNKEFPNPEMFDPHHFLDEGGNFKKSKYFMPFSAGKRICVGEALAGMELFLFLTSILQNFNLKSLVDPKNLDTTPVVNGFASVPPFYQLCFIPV
One may read the inhibition as the relative decrease from the control value, in per cent. Turning to `Cc1noc(COc2ccccc2OCC(O)CNC(C)(C)C)n1` (stereo unspecified), the inhibition was 26.1%. Consider `Cc1ccccc1CN1CCN(C(=O)c2cccc(F)c2)CC1`, for which the inhibition was 85.6% (active). Consider `Cc1nc(NC(=O)CCC(=O)O)sc1C(=O)N(C)C`, for which the inhibition is 24.5%. As for `CC(C)NC(=O)c1ccccc1S(=O)c1ccccc1C#N` (stereo unspecified), the inhibition is -1.3%. Under `CC1(N2CCOCC2)CC2(O)C(=[N+]1[O-])CCc1nonc12` (stereo unspecified) stands 31.8%. The figure for `CCC(=O)N(Cc1ccccc1)c1ccccn1` is -7.1%; for `O=S1(=O)C=C(SCCN2CCCC2)c2ccccc21` it is 14%. Consider `Cn1c(CO)cnc1SCc1ccccc1`, for which the inhibition is 3.4%. As for `O/N=C1\CC2(Cc3nonc31)OCCO2`, the inhibition is 4%. Regarding `O=C(Nc1ccon1)c1cccc(Cl)c1`, the inhibition was 17.5%. Consider `CCOC(=O)c1ccccc1NC(=O)CC1Nc2ccccc2NC1=O` (stereo unspecified), for which the inhibition is 29.5%.

`Cn1cccc1Cc1nnc(SCC(=O)NCc2ccc3c(c2)OCO3)n1CCc1ccccc1`: the inhibition was 55% (active).

With `CCc1c(-c2ccccc2)nc(N)c(C#N)c1-c1cccs1`, the inhibition was 21.7%. Regarding `Cn1c(=O)c2c(n(Cc3ccccc3)c1=O)NC(=O)C2CC(=O)N1CCc2ccccc2C1` (stereo unspecified), the inhibition is -4.4%. On to `CCCN(Cc1cc2cccc(C)c2[nH]c1=O)S(C)(=O)=O`, for which the inhibition is 36.4%. The figure for `COC(=O)COc1ccc(S(=O)(=O)Nc2ccc(NC(C)=O)cc2)cc1` is 61.2% (active); for `CCNc1nc(NCC)nc(N(C)n2cnnc2)n1` it is 15.7%.

In the case of `O=C(COc1ccc(/C=N/NS(=O)(=O)c2ccccc2)cc1)NCCc1ccccc1`, the inhibition was 5.3%. On to `C#CCSc1nnc(-c2sc3ccccc3c2Cl)o1`, for which the inhibition is 26.7%.

On to `CC1(C)CC(=O)C(C2=NC(C)(C)Cc3ccccc32)=C(O)C1`, for which the inhibition was 5.8%.

Consider `CC(=O)Nc1ccc(N2C(=O)CCC2=O)cc1C`, for which the inhibition was 16.4%. Under `O=c1c2ccccc2nc2n1C(CSc1ccc(F)cc1)CN2` (stereo unspecified) stands 1.1%; under `C/C(=C(\C#N)C(=O)NCCCN1CCOCC1)N(C)C`, -16.4%; under `COc1ccc(-c2nc(CCNC(=O)c3ccc(Br)o3)cs2)cc1`, 62.2% (active). For `CC1CCN(c2oc(-c3ccccc3F)nc2C#N)CC1`, the inhibition was 80% (active). Consider `Cc1cc(Br)ccc1NC(=O)C1CCCO1` (stereo unspecified), for which the inhibition is -2.8%.

Take `CC(=O)NC1=NC(=O)CS1`: the inhibition is 11.7%. On to `N#CC(C(N)=O)=C1CCC2(CC1)OCCCCO2`, for which the inhibition is -39.1%. Under `O=c1c2ccccc2oc2nc(C3CCCCC3)n(Cc3ccco3)c(=O)c12` stands 20.1%; under `CCOC(=O)CN(C(=O)CN1CCOCC1)c1ccc(Br)cc1`, 5.6%.

In the case of `Cc1nnc(SCC(N)=O)n1CC1CCCO1` (stereo unspecified), the inhibition was 0.5%. `COC(=O)c1ccc(S(=O)(=O)N2CCC(c3nc4ccccc4o3)CC2)cc1`: the inhibition is 16.8%. In the case of `CC(C)(C)NC(=O)NC(=O)COC(=O)Cn1c(C(F)(F)F)nc2ccccc21`, the inhibition was 43.9%. For the molecule `Cc1cccc2c(=O)n3c(nc12)CCCCC3`, the inhibition is 21%. Take `CC(=O)N1CCN(CCN=CC2=C(O)CC(C)(C)CC2=O)CC1`: the inhibition was 4%.

`CCc1cc2c(N3CCN(c4nnc(CC)s4)CC3)ncnc2s1`: the inhibition was 59.6% (active).

With `O=C(O)CSCc1nc2ccccc2s1`, the inhibition is -9.7%. On to `COc1ccc(C(=O)CN(C(=O)c2ccc(Cl)cc2)N2C(=O)c3ccccc3C2=O)cc1`, for which the inhibition is 49.5%. Turning to `S=C(NCc1ccc(Cl)cc1)NC12CC3CC(CC(C3)C1)C2`, the inhibition is 49.3%. Under `COc1cc(C2C(C#N)=C(C)NC3=C2C(=O)CC(C)(C)C3)ccc1O` (stereo unspecified) stands 58.5% (active); under `O=C(Nc1c(C(=O)N2CCCCC2)cnn1-c1ccccc1)c1ccco1`, -0.7%; under `CCOc1ccc(NC(=O)CCS(=O)(=O)c2cccc3nsnc23)cc1`, 33.7%.

In the case of `CC(C)N(C(=O)Cn1c(SCC(=O)N2CCN(c3ccccc3)CC2)nc2ccccc21)C(C)C`, the inhibition was 14.3%. The figure for `N#C/C=C1\Sc2ccccc2C(=O)N1CC(=O)N1CCN(S(=O)(=O)c2ccccc2)CC1` is -15.4%; for `COc1ccccc1NC1=NC(c2ccc(Cl)cc2)N=C(N)N1` (stereo unspecified) it is -7.5%. For the molecule `Cc1ccc(C2CC(c3cccc(Br)c3)n3nc(N)nc3N2)cc1` (stereo unspecified), the inhibition is 5.1%.

For `Cc1ccc(-c2n[nH]c(=S)n2/N=C/c2cc3c(cc2[N+](=O)[O-])OCO3)cc1`, the inhibition is 18%. Regarding `O=c1c2cc3c(=O)n(CC4CCCO4)c(=O)c3cc2c(=O)n1CC1CCCO1` (stereo unspecified), the inhibition was 3.8%. For the molecule `COCCN(CC(=O)Nc1ccccc1C)S(=O)(=O)c1ccc(S(=O)(=O)N2CCCC2)cc1`, the inhibition is 16.5%. Turning to `CCNc1nc(N)nc(Oc2ccc(OCC)nn2)n1`, the inhibition is -26.3%. On to `COCCCNCC(=O)Nc1sc(C)c(C)c1C(=O)OC`, for which the inhibition is 39.5%. For `CC1CCc2c(sc(NC(=O)c3ccc(Cn4cc(Br)cn4)o3)c2C(N)=O)C1` (stereo unspecified), the inhibition is 81.5% (active). For `Cc1cc(OCCOc2cccc3cccnc23)c(C)cc1Cl`, the inhibition is -170%. In the case of `O=C(NCc1ccccn1)c1cnc2sccn2c1=O`, the inhibition was -4%. On to `Cc1ccc2nc3n(c(=O)c2c1)CCC3`, for which the inhibition is 21%. Take `CCCC(NC(=O)c1ccccc1)c1nc2ccccc2n1Cc1ccc(C(=O)OC)o1` (stereo unspecified): the inhibition was 14.1%. The figure for `O=C(NCCN=C1NS(=O)(=O)c2ccccc21)c1ccc(S(=O)(=O)N2CCOCC2)cc1` is 46.2%. The figure for `COc1ccc(Br)cc1CN1CCN(C(=O)c2cccc(OC)c2OC)CC1` is 52.9% (active); for `CCOc1cccc(=O)c2c(C)n(CC3CCCO3)c(C)c12` (stereo unspecified) it is 59.7% (active); for `Cn1c(N)c(C(=O)COC(=O)C23CC4CC(CC(C4)C2)C3)c(=O)n(C)c1=O` it is 29.6%. `C=CCOC(=O)C1=C(C)OC(N)=C(C#N)C1c1ccc(F)cc1` (stereo unspecified): the inhibition is 44.5%.
